Laboratory results reported in the supplement of paper PMC9254222.
The full ranking holds about 1,100 compounds; the median of “Wnt reporter firefly/Renilla luciferase ratio relative to plate median” is about 1.1, and the highest 2% start at about 1.6. The sample holds the highest values, similar compounds and a random draw of the others, so the mix is not that of the screen.

System: HEK293T (UBE3A T485A transfected, BAR Wnt reporter)
Assay: Wnt reporter firefly/Renilla luciferase ratio relative to plate median (fold (linear ratio)); higher = more Wnt/beta-catenin reporter activation
Details: 24 h
In short: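 HEK293T cells were grown in DMEM with 10% FBS at 37°C and 5% CO2, at 4500 cells/well in white 384-well plates. They were transfected with a BAR firefly luciferase Wnt reporter, TK-Renilla and an expression plasmid using Fugene 6. Four hours later, robots dosed the chemicals at 0.01–100 uM for 24 h, followed by Dual-Glo luciferase readout. Wnt activity (firefly/Renilla ratio) and cell health (raw Renilla) were median-centred per plate, averaged over four biological replicates.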

SMILES | Wnt reporter firefly/Renilla luciferase ratio (concentration: 0.1 uM) | Wnt reporter firefly/Renilla luciferase ratio (concentration: 1 uM) | Wnt reporter firefly/Renilla luciferase ratio (concentration: 10 uM) | Wnt reporter firefly/Renilla luciferase ratio (concentration: 100 uM) | Wnt reporter firefly/Renilla luciferase ratio (concentration: 0.01 uM)
c1ccc2c(c1)-c1cccc3c1c-2cc1ccccc13 [Benzo(b)fluoranthene] | 1.22 | 1.22 | 1.45 | 1.45 | –
Oc1ccc2ccccc2c1/N=N/c1ccccc1 [C.I. Solvent Yellow 14] | 1.12 | 1.2 | 1.14 | 1.37 | –
O=c1c(-c2ccc(O)cc2)coc2cc(O)ccc12 [Daidzein] | 1.11 | 1.11 | 1.12 | 0.372 | –
O=C(O)c1cc(/N=N/c2ccc(S(=O)(=O)Nc3ccccn3)cc2)ccc1O [Sulfasalazine] | 0.944 | 0.993 | 1.33 | 3.01 | –
CN1CCC[C@H]1c1cccnc1 [Nicotine] | 1.15 | 1.19 | 1.12 | 1.18 | –
COc1cc(S(=O)(=O)[O-])c(C)cc1/N=N/c1c(O)ccc2cc(S(=O)(=O)[O-])ccc12.[Na+].[Na+] | 1.19 | 1 | 1.45 | 2.21 | –
CCCCC(CC)COP(=O)(OCC(CC)CCCC)OCC(CC)CCCC (stereo unspecified) [Tris(2-ethylhexyl) phosphate] | 0.978 | 1.17 | 1.11 | 0.917 | –
Cc1ccc2ncccc2c1 [6-Methylquinoline] | 0.931 | 0.836 | 1.29 | 1.81 | –
C[C@@H]1C[C@H]2[C@@H]3CCC4=CC(=O)C=C[C@]4(C)[C@@]3(F)[C@@H](O)C[C@]2(C)[C@@]1(O)C(=O)COP(=O)([O-])[O-].[Na+].[Na+] [Dexamethasone sodium phosphate] | 1.15 | 1.09 | 1.2 | 0.968 | –
Cc1ncc([C@@H](CCCCCCc2ccc3c(n2)NCCC3)CC(=O)O)cn1 | 1.25 | 1.42 | 1.78 | 1.55 | –
CC(C)c1cccc(C(C)C)c1 [1,3-Diisopropylbenzene] | 1.14 | 0.929 | 1.33 | 1.5 | –
CN(C)[C@@H]1C(O)=C(C(N)=O)C(=O)[C@@]2(O)C(O)=C3C(=O)c4c(O)cccc4[C@@](C)(O)[C@H]3[C@H](O)[C@@H]12.O.O [Oxytetracycline dihydrate] | 2.3 | 1.22 | 1.34 | 0.951 | 1.55
CCCCc1oc2ccccc2c1C(=O)c1cc(I)c(OCCN(CC)CC)c(I)c1.Cl [Amiodarone hydrochloride] | 1.18 | 1.09 | 1 | 1.11 | –
CC(C)(C)c1cc(/C=C2\SC(=N)NC2=O)cc(C(C)(C)C)c1O.CS(=O)(=O)O [Darbufelone mesylate] | 1.11 | 0.907 | 1.28 | – | –
CC(=O)OC/C=C(\C)CCC=C(C)C [Geranyl acetate] | 1.1 | 0.97 | 1.27 | 1.23 | –
COCCOC[C@H](CC1(C(=O)N[C@H]2CC[C@@H](C(=O)O)CC2)CCCC1)C(=O)Oc1ccc2c(c1)CCC2 [Candoxatril] | 1.15 | 1.05 | 1 | 0.894 | –
COC(=O)CC(=O)OC [Dimethyl malonate] | 1.02 | 1.16 | 0.907 | 1.28 | –
CN(C)[C@@H]1C(O)=C(C(N)=O)C(=O)[C@@]2(O)C(O)=C3C(=O)c4c(O)cccc4[C@@](C)(O)[C@H]3[C@H](O)[C@@H]12.Cl [Oxytetracycline hydrochloride] | 1.09 | 1.03 | 0.562 | 0.0778 | –
c1ccc2ncccc2c1 [Quinoline] | 0.857 | 1.13 | 1.43 | 1.26 | –
CC1(C)C(=O)N(Br)C(=O)N1Br [1,3-Dibromo-5,5-dimethylhydantoin] | 0.79 | 1.01 | 1.06 | 1.25 | –

SMILES | Wnt reporter firefly/Renilla luciferase ratio (concentration: 0.1 uM) | Wnt reporter firefly/Renilla luciferase ratio (concentration: 1 uM) | Wnt reporter firefly/Renilla luciferase ratio (concentration: 10 uM) | Wnt reporter firefly/Renilla luciferase ratio (concentration: 100 uM) | Wnt reporter firefly/Renilla luciferase ratio (concentration: 0.01 uM)
O=C1c2c(O)cccc2Cc2cccc(O)c21 [Anthralin] | 0.825 | 1.04 | 1.46 | 0.798 | –
CC(C)NCC(O)c1ccc(O)c(O)c1.Cl (stereo unspecified) [Isoproterenol hydrochloride] | 1.1 | 1.23 | 1.15 | 0.309 | –
NC(CCCP(=O)(O)O)C(=O)O (racemic) | 1.19 | 0.925 | 0.918 | 1.69 | 1.35
Cc1occc1C(=O)Nc1ccc(C(=O)N2CCC(F)(F)/C(=C\C(=O)N3CCC(N4CCCCC4)CC3)c3ccccc32)cc1.Cc1occc1C(=O)Nc1ccc(C(=O)N2CCC(F)(F)/C(=C\C(=O)N3CCC(N4CCCCC4)CC3)c3ccccc32)cc1.O=C(O)/C=C/C(=O)O | 1.22 | 0.982 | 0.94 | – | –
[Cl-].[Li+] | 0.845 | 0.926 | 0.875 | 1.27 | 0.768
CCOC(=O)c1ccc(O)cc1 [Ethylparaben] | 0.886 | 0.966 | 0.941 | 0.734 | –
C[C@]12CC[C@@H]3c4ccc(O)cc4CC[C@H]3[C@@H]1CC[C@H]2O [17alpha-Estradiol] | 0.699 | 1.04 | 0.715 | – | –
Cl.NCC1(Cc2noc(=O)[nH]2)CCCCC1 | 0.992 | 0.928 | 0.857 | 1.16 | –
Cc1cnc(-c2cnc(NCCNc3ccc(C#N)cn3)nc2-c2ccc(Cl)cc2Cl)[nH]1 | 1.5 | 5.86 | 128 | – | 1.03
O=S(=O)([O-])c1ccc(/N=N/c2c(O)ccc3cc(S(=O)(=O)[O-])ccc23)cc1.[Na+].[Na+] [FD&C Yellow 6] | 1.08 | 0.966 | 1.22 | 2.05 | –
c1ccc2[nH]c(-c3cscn3)nc2c1 [Thiabendazole] | 1.03 | 1.08 | 1.27 | 1.24 | 1.24
C=CC(=C)CCC=C(C)C [Myrcene] | 1.05 | 0.768 | 1.02 | 1.15 | –
CC(C)CCO [Isopentyl alcohol] | 1.15 | 0.978 | 1.1 | 1.03 | –
O=c1c(O)c(-c2ccc(O)c(O)c2)oc2cc(O)cc(O)c12 [Quercetin] | 1.1 | 1.09 | 1.38 | – | –
OCCNCCO [Diethanolamine] | 1.17 | 0.992 | 1.4 | 2.49 | –
Cc1nc(-c2ccc3c(c2)CCN(CCC2CCC(NC(=O)/C=C/c4ccc(F)cc4)CC2)CC3)no1.Cl (stereo unspecified) | 1.22 | 0.948 | 0.916 | 0.983 | –
O=c1c(-c2ccc(O)cc2)coc2cc(O)cc(O)c12 [Genistein] | 1.45 | 1.16 | 0.958 | 0.631 | 1.71
C1N2CN3CN1CN(C2)C3 [Methenamine] | 1.17 | 1.16 | 1.23 | 1.71 | –
NC(=O)N1C(=O)C(C(=O)c2cc(Cl)cs2)c2cc(F)c(Cl)cc21 (stereo unspecified) | 0.988 | 0.996 | 1.38 | 1.26 | –
CC1(C)C(=O)N(Cl)C(=O)N1Cl [1,3-Dichloro-5,5-dimethylhydantoin] | 0.845 | 0.849 | 0.887 | 1.63 | –

SMILES | Wnt reporter firefly/Renilla luciferase ratio (concentration: 0.1 uM) | Wnt reporter firefly/Renilla luciferase ratio (concentration: 1 uM) | Wnt reporter firefly/Renilla luciferase ratio (concentration: 10 uM) | Wnt reporter firefly/Renilla luciferase ratio (concentration: 100 uM) | Wnt reporter firefly/Renilla luciferase ratio (concentration: 0.01 uM)
O=c1[nH]c2ccc(S(=O)CCN3CCC(Cc4ccc(F)cc4)CC3)cc2o1 (stereo unspecified) [Besonprodil] | 1.11 | 0.965 | 0.993 | 0.313 | –
COc1ccc(C(=O)Nc2nc3ccccc3c(NCc3ccccc3)c2C#N)cc1 | 1.27 | 1.14 | 0.744 | 0.357 | –
CS(=O)(=O)c1ccc([C@@H](CC2CCCC2)C(=O)Nc2cnccn2)cc1Cl | 1.12 | 1.16 | 0.922 | 0.278 | –
CC(C)(c1cc(Br)c(O)c(Br)c1)c1cc(Br)c(O)c(Br)c1 [3,3',5,5'-Tetrabromobisphenol A] | 1.05 | 0.95 | 1.03 | 0.332 | –
CCN(CC)CCNc1ccc(CNC=O)c2sc3ccc(OC)cc3c(=O)c12 | 1.79 | 0.887 | 0.373 | – | –
CCCCC(CC)COC(=O)CCCCCCCCC(=O)OCC(CC)CCCC (stereo unspecified) [Bis(2-ethylhexyl) decanedioate] | 0.935 | 1.08 | 1.07 | 1.12 | –
Oc1ccc(O)cc1 [Hydroquinone] | 0.941 | 0.865 | 0.902 | 0.377 | –
Cc1ccc(C)c(C)c1 [1,2,4-Trimethylbenzene] | 0.982 | 0.965 | 0.884 | 1.09 | –
CC(C)=CCCC(C)CCO (stereo unspecified) [Citronellol] | 1.07 | 0.904 | 1.18 | 1.64 | –
CC/C(=C(/CC)c1ccc(O)cc1)c1ccc(O)cc1 [Diethylstilbestrol] | 0.897 | 0.807 | 0.741 | 0.205 | –
O=C([O-])c1[nH]n(-c2ccc(S(=O)(=O)[O-])cc2)c(=O)c1/N=N/c1ccc(S(=O)(=O)[O-])cc1.[Na+].[Na+].[Na+] [FD&C Yellow 5] | 1.26 | 0.877 | 1.26 | 1.86 | –
c1ccc(Nc2ccccc2)cc1 [Diphenylamine] | 1.08 | 1.19 | 1.18 | 1.24 | 1.05
C[C@]12CC[C@@H]3c4ccc(O)cc4CC[C@H]3[C@@H]1CC[C@@H]2O [17beta-Estradiol] | 0.999 | 0.932 | 0.591 | – | –
CCCCCCC(CCCCCCCCCCC(=O)OCC(COC(C)=O)OC(C)=O)OC(C)=O (stereo unspecified) [Grinstad Soft-N-Safe] | 0.94 | 1.29 | 1.08 | 1.54 | –
C/C=C/c1ccc(OC)cc1 [(E)-Anethole] | 1.22 | 0.971 | 1.15 | 1.58 | –
CCCCC(CC)CO (stereo unspecified) [2-Ethyl-1-hexanol] | 0.976 | 0.988 | 1.62 | 0.964 | –
CN(C)[C@@H]1C(O)=C(C(N)=O)C(=O)[C@@]2(O)C(O)=C3C(=O)c4c(O)cccc4[C@@](C)(O)[C@H]3C[C@@H]12 [Tetracycline] | 1.15 | 1.17 | 1.43 | 0.703 | –
COc1ccc([N+](=O)[O-])cc1N [2-Methoxy-5-nitroaniline] | 0.964 | 0.988 | 1.04 | 1.14 | –
CCCCCCCCCCCCc1ccccc1 [Dodecylbenzene] | 1.06 | 1.03 | 1.08 | 0.984 | –
CC1CCC(NC(=O)N(CCCl)N=O)CC1 (stereo unspecified) [Semustine] | 0.921 | 0.986 | 0.864 | 0.475 | 1.09
